From PubChem BioAssay AID651871 (Sanford-Burnham Center for Chemical Genomics, 2012) come the findings set out here.

SMILES strings stand for the structures.

In the experiment the test system is HL-1. Nature of the experiment: cardiomyocyte survival under oxidative or metabolic stress – cell-based, panel, H9c2 and HL-1, ATP luminescence, set 2, SAR follow-up (AID 651871).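 Note: cells exposed to stressor for 2 h before ATP readout; reference of the scale not given here.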 To be noted: H9c2/HL-1 cardiomyocytes, 2-deoxyglucose stress, with 2-deoxyglucose, run 12, at 19.8 µM (top of the series).

The molecule `COc1ccc2c(c1OC)C(=O)N1c3ccccc3C(=O)N(Cc3cccc(Cl)c3Cl)C21` (stereo unspecified) registered an activity (protection/inhibition) of 51%.
